This note sets out measurements from paper PMC4336329 (PLoS ONE, 2015).

Out of some 310,000 compounds screened, about 14,000 (4.5%) showed an effect of 50% or more. Effects have a minus sign here. The entries come from a sample that favours strong results as a whole.
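Further: peak tail current of the secondary pulse compared with the same well before compound.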

The target of the assay is human ether-à-go-go-related gene (hERG) potassium channel (human, UniProt Q12809). As to the kind of experiment: primary screen, population patch clamp on CHO cells stably expressing hERG; higher = less effect of the substance.
human ether-à-go-go-related gene (hERG) potassium channel, sequence (Q12809 whole entry, looked up): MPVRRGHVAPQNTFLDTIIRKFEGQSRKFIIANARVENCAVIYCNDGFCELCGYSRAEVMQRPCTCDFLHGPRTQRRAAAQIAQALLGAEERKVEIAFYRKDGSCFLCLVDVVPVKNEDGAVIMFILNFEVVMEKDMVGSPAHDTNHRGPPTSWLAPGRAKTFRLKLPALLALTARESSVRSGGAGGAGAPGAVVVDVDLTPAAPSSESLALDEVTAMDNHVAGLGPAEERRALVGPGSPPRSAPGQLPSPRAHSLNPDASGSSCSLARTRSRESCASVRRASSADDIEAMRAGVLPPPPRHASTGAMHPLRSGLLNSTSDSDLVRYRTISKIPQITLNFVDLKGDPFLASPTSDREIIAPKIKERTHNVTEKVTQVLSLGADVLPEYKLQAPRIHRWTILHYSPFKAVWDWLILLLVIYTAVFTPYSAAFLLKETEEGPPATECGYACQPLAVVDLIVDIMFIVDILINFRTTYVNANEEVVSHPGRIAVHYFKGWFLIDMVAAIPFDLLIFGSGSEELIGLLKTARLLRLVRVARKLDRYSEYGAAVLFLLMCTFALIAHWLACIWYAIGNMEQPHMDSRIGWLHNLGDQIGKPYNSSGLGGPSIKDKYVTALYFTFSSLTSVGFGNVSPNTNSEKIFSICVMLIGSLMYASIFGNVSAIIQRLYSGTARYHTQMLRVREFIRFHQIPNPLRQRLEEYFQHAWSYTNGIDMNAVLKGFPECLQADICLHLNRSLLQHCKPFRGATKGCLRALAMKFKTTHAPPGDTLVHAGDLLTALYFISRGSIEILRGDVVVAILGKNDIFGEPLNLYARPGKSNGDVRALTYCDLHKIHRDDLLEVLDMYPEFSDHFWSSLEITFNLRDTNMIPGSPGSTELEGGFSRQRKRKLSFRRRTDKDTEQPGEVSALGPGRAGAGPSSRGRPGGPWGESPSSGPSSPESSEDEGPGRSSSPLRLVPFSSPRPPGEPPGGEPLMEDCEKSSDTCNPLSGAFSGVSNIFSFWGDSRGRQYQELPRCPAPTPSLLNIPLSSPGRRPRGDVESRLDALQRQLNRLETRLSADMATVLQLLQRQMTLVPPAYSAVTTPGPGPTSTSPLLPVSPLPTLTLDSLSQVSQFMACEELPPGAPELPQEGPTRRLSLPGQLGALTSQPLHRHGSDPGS
Consider `CCN(CC)CCCNC(=O)c1[nH]c2ccccc2c1Sc1ccc(Cl)cc1`, for which the “hERG current change (%, negative = inhibition) at 10uM” value is reported as -89.5%.

For `O=C(Nc1ccc(Cl)cc1)N1CCN(c2ccc3nnc(-c4ccc(F)cc4)n3n2)CC1`, the “hERG current change (%, negative = inhibition) at 10uM” value is -28.3%.

Regarding `Cc1cnnn1-c1ccc([N+](=O)[O-])cc1`, the “hERG current change (%, negative = inhibition) at 10uM” value is listed as 23.5%.

As for `CC(=O)Nc1ccc(S(=O)(=O)N2CCSC2C(=O)O)cc1` (centres unmarked), the “hERG current change (%, negative = inhibition) at 10uM” value is 0.312%.

As for `CCOc1ccccc1NC1=CC(=O)CC(c2ccccc2)C1` (centres unmarked), the “hERG current change (%, negative = inhibition) at 10uM” value is reported as -16.9%.

On to `O=C(O)c1ccc(-n2nncc2-c2ccccc2)cc1`, for which the “hERG current change (%, negative = inhibition) at 10uM” value is 8.58%.

`CCC1CCCCN1C(=O)Cn1c(=O)n(CCC(=O)NCc2ccco2)c(=O)c2sccc21` (centres unmarked): the “hERG current change (%, negative = inhibition) at 10uM” value is recorded as -6.12%.

As to `O=C(CCC(=O)N1CCN(c2ccc(F)cc2)CC1)c1ccc(F)cc1`, the “hERG current change (%, negative = inhibition) at 10uM” value is on record as -69.4%.

For `COc1ccccc1N1C(=O)CC(Sc2ccccc2N)C1=O` (centres unmarked), the “hERG current change (%, negative = inhibition) at 10uM” value was 0.966%.

For the compound `Cc1ccc(S(=O)(=O)N2CCOCC2)c2nsnc12`, the “hERG current change (%, negative = inhibition) at 10uM” value was -3.38%.

Consider `CCOC(=O)CNC(=O)c1cnc(Nc2ccccc2OC)c2ccccc12`, for which the “hERG current change (%, negative = inhibition) at 10uM” value was 5.33%.

Turning to `CC(=O)Nc1ccc(S(=O)(=O)NCc2ccc3[nH]c(C)cc3c2)cc1`, the “hERG current change (%, negative = inhibition) at 10uM” value is listed as 21%.

With `Cc1ccc(-c2noc(CN3C(C)CCCC3C)n2)cc1` (centres unmarked), the “hERG current change (%, negative = inhibition) at 10uM” value was 2.64%.

For `CCC(=O)Nc1sc2c(c1C(N)=O)CCN(Cc1ccccc1)C2.Cl`, the “hERG current change (%, negative = inhibition) at 10uM” value is -53.3%.

On to `CCCN(CCO)C1CCN(CCc2ccccc2)CC1`, for which the “hERG current change (%, negative = inhibition) at 10uM” value is 7.14%.

On to `CCc1nnc(NC(=O)c2sc3nc4c(cc3c2N)CCCCCC4)s1`, for which the “hERG current change (%, negative = inhibition) at 10uM” value stood at 4.75%.

Turning to `Cc1ccc(CNC(=O)C2CCCN(c3ncnc4c3nc3n4CCCCC3)C2)cc1` (centres unmarked), the “hERG current change (%, negative = inhibition) at 10uM” value was -49%.

As for `CSc1ccc(/C=C(\NC(=O)c2ccc(C)cc2)C(=O)Nc2cccc(C)c2)cc1`, the “hERG current change (%, negative = inhibition) at 10uM” value stood at 15.6%.

On to `Cc1nnc(SC(C)C(=O)Nc2ncc(Cl)cc2Cl)n1Cc1ccccc1` (centres unmarked), for which the “hERG current change (%, negative = inhibition) at 10uM” value is recorded as -67.8%.

In the case of `O=C(NCc1ccc2c(c1)OCO2)C1CCCN1C(=O)Nc1ccc(Cl)cc1` (centres unmarked), the “hERG current change (%, negative = inhibition) at 10uM” value is -17.4%.

For `O=c1c(Cc2ccc(Cl)cc2Cl)c(O)ccn1CC(F)(F)F`, the “hERG current change (%, negative = inhibition) at 10uM” value is given as 12.7%.

As for `CCn1cc(C(=O)NCCc2ccccc2)c(=O)c2cc(S(=O)(=O)N3CCCC3)ccc21`, the “hERG current change (%, negative = inhibition) at 10uM” value is 1.7%.

For `Cn1c(=O)c2ncn(CC(=O)Nc3nc(-c4ccc(Cl)cc4)cs3)c2n(C)c1=O`, the “hERG current change (%, negative = inhibition) at 10uM” value was 12.1%.

Turning to `COc1ccc(OC)c(S(=O)(=O)NCCc2csc(-c3cccnc3)n2)c1`, the “hERG current change (%, negative = inhibition) at 10uM” value is given as 4.92%.

As to `Cc1ccc2c(c1)N(C(=O)CCC(=O)N1CCN(c3ccccc3)CC1)CCO2`, the “hERG current change (%, negative = inhibition) at 10uM” value turned out to be -43.8%.

In the case of `CCOc1cccc(C2/C(=C(/O)c3ccc4c(c3)CC(C)O4)C(=O)C(=O)N2CCN2CCOCC2)c1` (centres unmarked), the “hERG current change (%, negative = inhibition) at 10uM” value was determined as 14.7%.

Regarding `COc1ccc(NC(=O)c2cccc(NC(=O)c3ccccc3)c2)cc1`, the “hERG current change (%, negative = inhibition) at 10uM” value worked out at 2%.

On to `CCOC(=O)C(c1ccccc1)N1CCN(c2ccc(OC)cc2)CC1` (centres unmarked), for which the “hERG current change (%, negative = inhibition) at 10uM” value is reported as 4.91%.

Regarding `O=C(c1ccco1)N1CCN(c2ccc([N+](=O)[O-])cc2Cl)CC1`, the “hERG current change (%, negative = inhibition) at 10uM” value is given as -71.4%.

For the compound `COc1ccc(OC)c(CNC(=O)C2CCCN(c3ncnc4c3nc3n4CCCCC3)C2)c1` (centres unmarked), the “hERG current change (%, negative = inhibition) at 10uM” value is given as -59%.

With `COc1ccc(-c2c[n+](CC(=O)c3cccs3)c3n2CCC3)cc1.[Br-]`, the “hERG current change (%, negative = inhibition) at 10uM” value is listed as 10.4%.

`CN1CCN(c2ccc(C(N)=O)cc2[N+](=O)[O-])CC1`: the “hERG current change (%, negative = inhibition) at 10uM” value is reported as 7.57%.

Regarding `Cc1ccc(OCC(=O)N(Cc2cccs2)C2CCS(=O)(=O)C2)cc1C` (centres unmarked), the “hERG current change (%, negative = inhibition) at 10uM” value was determined as 4.21%.

Take `CCN1C(=O)C(CC(=O)Nc2ccc(OC)cc2)N(CCc2ccccc2)C1=S` (centres unmarked): the “hERG current change (%, negative = inhibition) at 10uM” value was -1.28%.

With `NC(=O)CC(NC(=O)Cc1ccc(Br)cc1)c1ccc(NC2CCN(Cc3ccccc3)CC2)c([N+](=O)[O-])c1` (centres unmarked), the “hERG current change (%, negative = inhibition) at 10uM” value is on record as -45.8%.

`COc1cc(F)ccc1CN1CCC(n2nccc2NC(=O)C2CCOC2)CC1` (centres unmarked): the “hERG current change (%, negative = inhibition) at 10uM” value was -14.5%.

As for `Br.CCCn1c(=N)n(CC(=O)OCC)c2ccccc21`, the “hERG current change (%, negative = inhibition) at 10uM” value is -4.66%.

Regarding `CC1CCCCC1NC(=O)c1cn(C)c2ccc(S(=O)(=O)N3CCCC3)cc2c1=O` (centres unmarked), the “hERG current change (%, negative = inhibition) at 10uM” value is recorded as -0.37%.

As to `Clc1cccc(CSc2nnc(-c3cccnc3)n2Cc2ccco2)c1`, the “hERG current change (%, negative = inhibition) at 10uM” value was -74.3%.

Turning to `COc1ccc(CCC(C)Nc2ccc(F)cc2)cc1` (centres unmarked), the “hERG current change (%, negative = inhibition) at 10uM” value was found to be -3.78%.

With `COc1ccc(N2CC(C(=O)Nc3ccc([N+](=O)[O-])cc3Br)CC2=O)cc1` (centres unmarked), the “hERG current change (%, negative = inhibition) at 10uM” value is -69%.

Take `COc1ccccc1C(CNC(=O)c1ccc(NS(=O)(=O)c2ccc(F)c(C)c2)cc1)N(C)C` (centres unmarked): the “hERG current change (%, negative = inhibition) at 10uM” value is on record as -24.4%.

As for `COC(=O)CCSCC(=O)Nc1cc(C)on1`, the “hERG current change (%, negative = inhibition) at 10uM” value came out at -14.4%.

Turning to `O=C(Cn1[nH]c(=O)c2ccccc2c1=O)Nc1cccc(S(=O)(=O)N2CCCCCC2)c1`, the “hERG current change (%, negative = inhibition) at 10uM” value is given as -13.2%.

On to `COc1ccc(CCC(=O)NNC(=O)Nc2ccc(C(C)C)cc2)cc1`, for which the “hERG current change (%, negative = inhibition) at 10uM” value is recorded as 23.8%.

Turning to `CN1CCN(c2nc(N)cc(=O)[nH]2)CC1`, the “hERG current change (%, negative = inhibition) at 10uM” value was 15.2%.

Turning to `O=C(Nc1ccc(S(=O)(=O)N2CCCC2)cc1)c1ccc2c(=O)n3c(nc2c1)CCCCC3`, the “hERG current change (%, negative = inhibition) at 10uM” value came to 9.23%.

As for `CSc1ncccc1C(=O)Nc1ccc(S(=O)(=O)NC2=NCCCCC2)cc1`, the “hERG current change (%, negative = inhibition) at 10uM” value is listed as 7.85%.

Take `Cc1ccc2c(c1)C1CN(C)CCC1N2C(=O)/C(C#N)=C/c1ccc2c(c1)OCO2` (centres unmarked): the “hERG current change (%, negative = inhibition) at 10uM” value is -21.2%.

As for `CCCc1ccc2oc(C(=O)N3CCN(C4CCS(=O)(=O)C4)CC3)c(C)c2c1` (centres unmarked), the “hERG current change (%, negative = inhibition) at 10uM” value is -51.3%.
